The text below walks through data of PubChem BioAssay (EPA / NIEHS).

Calls of active or inactive are those of the source. Rule for the calls: active = hit-call score of the fitted dose curve at least 0.9, where 1 is the maximum; inactive = score below 0.9.

Read-out in the assay: Matrix Metallopeptidase 1 (MMP1), MMP1 (gene 4312)
Description: BSK_hDFCGF_MMP1: BioMAP Diversity Plus: hDFCGF Assay for Matrix Metallopeptidase 1 (MMP1) Biomarker Activity (AID 2283064). To be noted: primary human foreskin fibroblasts; actives raise or lower the signal. Here is the method: BSK_hDFCGF is a cell-based, multiplexed-readout assay that uses foreskin fibroblast, a human skin primary cell, with measurements taken at 24 hours after chemical dosing in a 96-well plate.BSK_hDFCGF_MMP1 is an assay component measured in the BSK_hDFCGF assay. It measures MMP-1 antibody related to regulation of gene expression using ELISA technology.Data from the assay component BSK_hDFCGF_MMP1 was analyzed into 1 assay endpoint. This assay endpoint, BSK_hDFCGF_MMP1, was analyzed with bidirectional fitting relative to DMSO as the negative control and baseline of activity. Using a type of binding reporter, gain or loss-of-signal activity can be used to understand changes in the signaling as they relate to the gene MMP1. Furthermore, this assay endpoint can be referred to as a primary readout, because this assay has produced multiple assay endpoints where this one serves a signaling function. To generalize the intended target to other relatable targets, this assay endpoint is annotated to the protease intended target family, where the subfamily is matrix metalloproteinase.
The levels of cell surface (or secreted, indicated by the prefix "s") biomarker endpoints were measured by ELISA. Overt cytotoxicity to cells in confluent adherent cultures (all systems other than the BT system) was assessed by measuring total protein levels using sulforhodamine B (SRB) staining in parallel cultures at the time of biomarker measurements, indicated as SRB endpoints. For proliferation assays for adherent cell types, individual cell types are cultured at sub-confluence and relative cell numbers quantified by SRB staining at time points optimized for each system (48 h: 3C and CASM3C systems; 72 h: BT and HDF3CGF systems; 96 h: SAg system). SRB was performed by staining cells with 0.1% SRB after fixation with 10% TCA and reading wells at 560 nm.Viability and proliferation of PBMC (T cells) was quantified by Alamar Blue reduction for the SAg and BT systems. For PBMC viability (referred to as PBMC Cytotoxicity within the assay endpoint names), cells were plated (75,000/well in a 96-well plate) and then chemical samples added for 1 h before addition of activators, SEB and TSST-1 (20 ng/mL final concentration each). Cells were incubated for 90 h. Then, Alamar Blue (20 uL/well) (Invitrogen, Cat DAL1100) was added for 6 h, and the plates were read with a fluorescence microplate reader at 546/580 nm (excitation/emission). For PBMC proliferation, cells were plated and activated as above but incubated for only 16 h prior to addition of Alamar Blue. Plates were read after 6 h.
As to `O=P(OCC(Br)CBr)(OCC(Br)CBr)OCC(Br)CBr` (stereo not given), the result was inactive.
The same measure, in the same setting: then `N#Cc1cc([N+](=O)[O-])ccc1N`, with “inactive”.
Regarding `CCOP(=S)(S)OCC`, the outcome was inactive.
On the same count and under the same terms, in the case of `O=S1(=O)OCC2C(CO1)C1(Cl)C(Cl)=C(Cl)C2(Cl)C1(Cl)Cl` (stereo not given) it was “inactive”; in that of `O=C(O)C(F)(F)OC(F)(F)C(F)(F)OC(F)(F)F`, “inactive”.
Still for that read-out and setting: then `Nc1cc2c3c(c1)C(c1ccccc1)=N[C@@H](NC(=O)c1cccnc1)C(=O)N3CC2`, with “inactive”.
Same read-out and setting: in the case of `O=C(O)C(F)(F)OC(F)(F)C(F)(F)OC(F)(F)C(=O)O` it was “inactive”; in that of `COP(=O)(CCC(=O)NCO)OC`, “inactive”; in that of `CSC(C)(C)C=NO`, “inactive”.
Regarding `Cc1cccc(N)c1`, the result was inactive.
Same read-out and setting: in the case of `CCCCOCCOP(=O)(OCCOCCCC)OCCOCCCC` it was “inactive”; in that of `COP(=O)(O)OC`, “inactive”.
Still for that read-out and setting: then `CCCCN(CCCC)N=O`, with “inactive”; and `CCOP(=S)(OCC)SCS(=O)(=O)CC`, with “inactive”; and `Cc1c([N+](=O)[O-])cc2c(c1[N+](=O)[O-])C(C)(C)CC2(C)C`, with “inactive”.
Regarding `CCOS(=O)(=O)OCC`, the outcome was inactive.
Still for that read-out and setting: then `FC(F)(F)C(F)(C(F)(F)F)C(F)(F)C(F)(F)CC1CO1` (stereo not given), with “inactive”; and `CC(C)(C)c1ccccc1OP(=O)(Oc1ccccc1)Oc1ccccc1`, with “inactive”; and `O=C(O)C(F)(F)C(F)(F)C(=O)O`, with “inactive”.
Regarding `ClC1=C(Cl)C2(Cl)C3C(Cl)C(Cl)CC3C1(Cl)C2(Cl)Cl` (stereo not given), the AC50 is 10.1 µM (active).
For `CCN(CC)c1ccccc1`, the result was inactive.
Regarding `CCC(C)(C)c1ccc(O)cc1`, the outcome was inactive.
Take `COCCOCCO`: the outcome was inactive.
Same read-out and setting: in the case of `O=C(O)C(F)(OC(F)(F)C(F)(F)C(F)(F)F)C(F)(F)F` (stereo not given) it was “inactive”.
Consider `CCCCN(CCCC)SN(C)C(=O)Oc1cccc2c1OC(C)(C)C2`, for which the AC50 is 12.4 µM (active).
Turning to `Cc1ccc(N)cc1N`, the outcome was inactive.
On to `c1ccc(OP(Oc2ccccc2)Oc2ccccc2)cc1`, for which the result was inactive.
Take `NC(=O)C(F)(F)C(F)(F)F`: the result was inactive.
Consider `CCOC(=O)c1ccccc1C(=O)OCC`, for which the result was inactive.
Still for that read-out and setting: in the case of `OCC(F)(F)OC(F)(F)C(F)(F)OC(F)(F)C(F)(F)OC(F)(F)F` it was “inactive”; in that of `ClC(Cl)(Cl)c1ccccc1`, “inactive”; in that of `CCOP(=S)(OCC)SCn1nnc2ccccc2c1=O`, “inactive”.
Regarding `CCCCC(CC)COP(=O)(Oc1ccccc1)Oc1ccccc1` (stereo not given), the AC50 is 6.33 µM (active).
On to `CC(Cc1ccc(OCC(=O)O)cc1)NCC(O)c1csc(C(F)(F)F)n1` (stereo not given), for which the result was inactive.
The same measure, in the same setting: then `[N-]=[N+]=[N-]`, with “inactive”; and `Nc1ccc2ccccc2c1`, with “inactive”; and `c1nc[nH]n1`, with “inactive”.
On the same count and under the same terms, in the case of `COC(=O)C(F)(F)C(F)(F)OC(F)(C(F)(F)F)C(F)(F)OC(F)=C(F)F` (stereo not given) it was “inactive”.
Regarding `ClC(Cl)=C(c1ccc(Cl)cc1)c1ccccc1Cl`, the AC50 was 3.83 µM (active).
Consider `CCOP(=S)(Oc1ccc([N+](=O)[O-])cc1)c1ccccc1` (stereo not given), for which the result was inactive.

By AC50 is commonly meant the midpoint of the concentration-response curve, whichever way the signal moves.
